Experimental data: PubChem BioAssay AID1572 (National Center for Advancing Translational Sciences (NCATS), 2009)
Inconclusive results are not listed. Values without a mark were called inactive. The source made the active and inactive calls. Calls follow the shape of the dose curve; as a rule, active = well fitted curve in either direction with a large enough effect; inconclusive = small, poorly fitted or top-dose-only effect; inactive = flat fitted curve, though single readings scatter.

Test: Total Fluorescence Confirmation Counterscreen for Inhibitors of the Interaction of Thyroid Hormone Receptor and Steroid Receptor Coregulator 2
Settings: Texas Red total fluorescence, TRbeta/SRC2 FP artifact counterscreen; series mostly up to 92.2 µM; total fluorescence change, both ways: at the top concentration
From the text: NIH Molecular Libraries Probe Production Network [MLPCN] NIH Chemical Genomics Center [NCGC] MLPCN Grant: DK058080 Assay Provider: R. Kip Guy, St. Jude Children's Research Hospital NCGC Assay Overview: Thyroid receptor (TR) regulates many homeostatic processes including basal metabolism, cardiovascular function, body weight, and lipid trafficking. TR modulators are potential therapeutics for obesity and hyperlipidemias but current thyroid analogs have undesirable side effects, particularly cardiac stimulation. To identify inhibitors that specifically prevent the interaction of TR with the steroid receptor coregulator 2 (SRC2), a fluorescence polarization assay was screened. This assay detects interaction of the ligand-binding domain of human TRbeta with a Texas Red labeled SRC2 peptide, corresponding to a 20 amino acid region of the nuclear receptor interaction domain (Arnold et al., 2006). Total fluorescence (555 nm excitation and 632 nm emission) was measured to identify potential fluorescent and light absorbing compounds. Such compounds may be artifacts that interfere with the fluorescence polarization assay. This assay is a confirmation assay for AID 1479. Arnold, L. A.; Estebanez-Perpina, E.; Togashi, M.; Shelat, A.; Ocasio, C. A.; McReynolds, A. C.; Nguyen, P.; Baxter, J. D.; Fletterick, R. J.; Webb, P.; Guy, R. K. A high-throughput screening method to identify small molecule inhibitors of thyroid hormone receptor coactivator binding. Sci STKE 2006, p 13.
NCGC Assay Protocol Summary: For screening, 5 uL/well 0.6 uM TRbeta and 20 nM SRC2 Texas Red in protein buffer (20mM Tris hydrochloride, 100mM NaCl, 10% glycerol, 1mM EDTA, 0.01% NP-40, 1mM DTT, 1uM T3 and 5% DMSO) was dispensed into black solid 1536-well plates (Grenier) using a solenoid-based dispenser. Following transfer of 23 nL compound or DMSO vehicle by a pin tool, the plates were centrifuged 15 s at 1000 RPM and incubated 5 hr at ambient temperature. The plates were read by an Envision (Perkin Elmer) to detect fluorescence polarization of SRC2 Texas Red (555 nm excitation and 632 nm emission). Data were normalized to unbound (all components except TRbeta) and bound SRC2 Texas Red controls. Total fluorescence (TF) was calculated as follows: TF = S + 2P where S and P are fluorescence readings in the parallel and perpendicular channels, respectively. In this assay, we provide % activity data for each concentration as well as potencies for the active compounds.

SMILES | total fluorescence change, both ways | Potency
Cc1ccc(-c2nc(S(=O)(=O)c3ccc(F)cc3)c(SCC(=O)NCC3CCCO3)o2)cc1 (stereo not given) | -10.4% | –
CC(=O)NC1N=C(C)N(c2ccccc2)C1=O (stereo not given) | 9.72% | –
O=C(O)[C@H]1CN(CCCP(=O)(O)O)CCN1 | -7.22% [at 184 µM] | –
CCOc1cc(C(c2c(C)[nH][nH]c2=O)c2c(C)[nH][nH]c2=O)ccc1OS(=O)(=O)c1ccc(C)cc1 | 5.37% | –
COc1ccc2ccc3c(c2c1)N=CC1(O3)N(C)c2ccccc2C1(C)C (stereo not given) | 2.19% | –
O=c1cc(C23CC4CC(CC(C4)C2)C3)[nH][nH]1 | -5.37% | –
Cc1ccc(OC(=S)Nc2ccc(O)cc2)cc1 | -1.98% | –
CC1=NN(c2ccc(F)cc2)C(=O)C1C(c1cccc(O)c1)c1c(C)[nH]n(-c2ccc(F)cc2)c1=O (stereo not given) | -16.4% | –
O=C1CNC(=S)N1c1nc(-c2ccccc2)cs1 | – | 11.2 µM [quencher] (active)
CN1N=C(C(C)(C)C)CC1=O | 1.82% | –
COc1ccc(C(=O)/C=C/Nc2ccc(S(=O)(=O)Nc3ncccn3)cc2)cc1 | 8.18% | –
O=C(O)/C=C/C(=O)Nc1ccc(SC(F)(F)C(F)(F)C(F)(F)F)cc1 | 6.28% | –
Cc1cc(C)cc(OCC(=O)NCCc2nc3ccccc3[nH]2)c1 | 6.66% [at 184 µM] | –
O=c1[nH]c(Nc2ccccc2)cc2ccccc12 | 5.66% | –
COc1cc(NC(C)CCCN)c2ncccc2c1 (stereo not given) | 2.44% [at 184 µM] | –
CN(C)c1cc(Cl)c2nonc2c1N | 1.14% | –
CCN(C(=O)C1CCCN(c2ncnc3onc(-c4ccc(F)cc4)c23)C1)c1ccccc1 (stereo not given) | 5.18% [at 184 µM] | –
CCCCOc1ccc(C(=O)CCN2CCOCC2)cc1 | 8.29% | –
Cc1nc2c3cc(F)ccc3n(Cc3ccccc3F)c2s1 | 0.375% | –
CCOc1ccc(C2=Cc3cc(OC)c(OC)cc3C(=C(Cl)Cl)O2)cc1 | -0.317% | –

SMILES | total fluorescence change, both ways | Potency
CN1c2ccccc2C(C)(C)C12C=Nc1c(ccc3ccccc13)O2 (stereo not given) | 3.13% | –
Cc1[nH][nH]c(=O)c1C(c1ccc(-c2ccc(Cl)c(Cl)c2)o1)c1c(C)[nH][nH]c1=O | 2.21% | –
Nc1cc(-c2ccncc2)c[nH]c1=O | – | inactive
COc1cc(C(c2c(C)[nH][nH]c2=O)c2c(C)[nH][nH]c2=O)ccc1OC(=O)c1ccccc1OC | 2.7% [at 184 µM] | –
Nc1cc(N)c(OCC(F)(F)F)cc1OCC(F)(F)F | 7.18% | –
CCCc1cc(=O)[nH]c(=S)[nH]1 | -2% | –
CC(NC(=O)Nc1ccc(O)cc1)(C(F)(F)F)C(F)(F)F | -1.5% | –
O=C(NNc1cc(N2CCOCC2)nc(N2CCOCC2)n1)c1ccc(Cl)c(Cl)c1 | – | 39.8 µM [quencher] (active)
CS(=O)(=O)c1ccc(C(=O)OCC(=O)NC23CC4CC(CC(C4)C2)C3)cc1[N+](=O)[O-] | 5.22% | –
Cc1cccc(S(=O)(=O)c2cn(Cc3ccccc3)c3cc(N4CCC(C)CC4)c(F)cc3c2=O)c1 | 5.69% [at 184 µM] | –
COc1ccccc1Nc1cc2ccccc2c(=O)[nH]1 | -10.5% | –
COc1cc(/C=C(\C#N)C(=O)NCC2CCCO2)ccc1OCCC(C)C (stereo not given) | 4.15% | –
CCCCOc1ccc(C(=O)CCN2CCCCC2)cc1 | 6.86% | –
Cn1cc[nH]c1=S | -0.484% | –
O=C(Nc1nc2ccc(Cl)cc2s1)c1ccc(N2CCCCC2)c([N+](=O)[O-])c1 | 2.3% | –
N/C(Cc1cccc2ccccc12)=N\OC(=O)c1cccs1 | 29.5% | –
Cn1c(NNC(=O)c2c(F)cccc2F)cc(=O)n(C)c1=O | 2.85% | –
CCc1ccc2c(c1)c1nc(C)sc1n2CC | 0.366% | –
Cn1c(-c2ccc(=O)[nH]c2)nc2ccccc21 | 5.74% | –
CS(=O)(=O)c1ccc(C(=O)OCC(=O)NC(=O)C2CCCCC2)cc1[N+](=O)[O-] | -3.18% | –
